Measurements from ChEMBL document CHEMBL1201862, “PubChem BioAssay data set” (2004).
Among all 350,000 compounds or so, about 700 (0.2%) were called active. No cut-off for these calls is given here. This excerpt belongs to a sample that is enriched for actives.

target: RecQ-like DNA helicase BLM (Homo sapiens) (UniProt P54132); assay: qHTS Assay for Inhibitors of Bloom's syndrome helicase (BLM).; assay type: functional
Sequence (P54132 whole entry): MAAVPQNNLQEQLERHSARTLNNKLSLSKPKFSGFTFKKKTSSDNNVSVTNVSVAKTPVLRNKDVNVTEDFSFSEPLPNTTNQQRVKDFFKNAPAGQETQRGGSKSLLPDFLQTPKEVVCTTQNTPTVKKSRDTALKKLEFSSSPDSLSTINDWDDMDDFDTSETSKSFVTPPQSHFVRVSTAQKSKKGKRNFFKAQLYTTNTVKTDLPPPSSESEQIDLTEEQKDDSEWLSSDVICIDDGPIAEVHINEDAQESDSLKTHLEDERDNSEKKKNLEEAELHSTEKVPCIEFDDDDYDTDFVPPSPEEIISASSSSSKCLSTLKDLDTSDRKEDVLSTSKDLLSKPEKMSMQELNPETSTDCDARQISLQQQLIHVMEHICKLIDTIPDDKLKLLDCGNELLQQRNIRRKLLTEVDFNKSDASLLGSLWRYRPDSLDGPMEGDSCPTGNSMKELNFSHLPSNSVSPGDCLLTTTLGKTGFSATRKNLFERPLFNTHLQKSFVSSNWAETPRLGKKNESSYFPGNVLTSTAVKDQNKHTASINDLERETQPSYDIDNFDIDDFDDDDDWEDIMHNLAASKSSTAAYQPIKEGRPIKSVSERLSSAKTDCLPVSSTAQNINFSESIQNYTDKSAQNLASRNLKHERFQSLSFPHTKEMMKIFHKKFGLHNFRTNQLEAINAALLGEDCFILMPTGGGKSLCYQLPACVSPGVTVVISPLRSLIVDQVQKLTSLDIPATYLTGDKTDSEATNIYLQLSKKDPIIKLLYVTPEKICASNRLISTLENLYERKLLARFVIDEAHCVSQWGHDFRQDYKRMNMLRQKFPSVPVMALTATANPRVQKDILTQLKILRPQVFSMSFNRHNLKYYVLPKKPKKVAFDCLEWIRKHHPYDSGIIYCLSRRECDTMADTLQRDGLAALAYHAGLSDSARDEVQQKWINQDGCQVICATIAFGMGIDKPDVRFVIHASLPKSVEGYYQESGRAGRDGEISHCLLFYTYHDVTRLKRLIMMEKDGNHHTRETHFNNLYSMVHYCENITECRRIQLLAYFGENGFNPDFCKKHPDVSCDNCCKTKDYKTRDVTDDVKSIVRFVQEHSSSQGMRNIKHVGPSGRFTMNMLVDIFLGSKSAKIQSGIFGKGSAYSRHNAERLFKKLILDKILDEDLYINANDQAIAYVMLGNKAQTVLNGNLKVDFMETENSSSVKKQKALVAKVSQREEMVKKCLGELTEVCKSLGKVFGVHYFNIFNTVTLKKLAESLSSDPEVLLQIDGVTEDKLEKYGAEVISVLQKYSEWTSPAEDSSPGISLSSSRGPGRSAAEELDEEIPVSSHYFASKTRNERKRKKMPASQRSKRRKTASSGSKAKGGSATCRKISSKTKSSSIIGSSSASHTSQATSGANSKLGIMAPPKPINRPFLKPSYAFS

Structure (SMILES)	Potency
Nc1nc(N)c2nc(CNc3ccc(C(=O)N[C@@H](CCC(=O)O)C(=O)O)cc3)cnc2n1	20 µM (active)
